# RTF Ca sens act: increases calcium sensitivity of human cardiac regulated thin filaments; hit rate 0.24% among 340,000; P19429+P45379; AID 493008; activation, % at 7.2 µM; IANBD-labeled TnC RTF fluorescence at EC20 calcium; 0% EC20 calcium, 100% full calcium;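 active = activation above the mean over all tested compounds plus 3 SD, cut at about 30% in these data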;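 note: rise in fluorescence read as greater calcium sensitivity of cardiac thin filaments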
# Cardiac RTF inh: cardiac RTF calcium desensitization; P19429+P45379; inhibition, % at 7.15 µM; AID 493244; IANBD-labeled cardiac RTF, Ca2+ fluorescence; hit rate 0.12% among 340,000;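 active = inhibition above the mean inhibition of all tested compounds plus 3 SD, cut at about 17% in these data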;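 note: assay run at fixed EC70 calcium of 1.6 mM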
# eLon inh: inhibits E. coli Lon protease; AID 602123; hit rate 0.42% among 360,000; inhibition, % at 7.94 µM; purified E. coli Lon protease, fluorescence polarization; P0A9M0; in the data active = inhibition above about 13%, passing the limit was not always enough;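 note: 0% = enzyme with probe and DMSO and 100% = no enzyme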
# C-LANA FP: KSHV C-LANA DNA binding inhibition | hit rate 0.078% among 340,000 | inhibition, % at 9 µM | MBP-C-LANA/FAM-LBS DNA binding, fluorescence polarization;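 active = highest replicate inhibition at or above 60% at 9 µM, even if other replicates fall short; inactive = all replicates below 60% inhibition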;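 note: 0% = neutral control wells and 100% = 4 µM acridine orange control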
# EBV gp42 block: EBV gp42 inhibition; Q1HVG2; Fluorescence polarization binding assay, mP read-out; inhibition, % (tested at 21.74 µM); hit rate 0.42% among 220,000; AID 1085; in the data active = inhibition above about 50%
# Target sequence (Q1HVG2 whole entry, looked up): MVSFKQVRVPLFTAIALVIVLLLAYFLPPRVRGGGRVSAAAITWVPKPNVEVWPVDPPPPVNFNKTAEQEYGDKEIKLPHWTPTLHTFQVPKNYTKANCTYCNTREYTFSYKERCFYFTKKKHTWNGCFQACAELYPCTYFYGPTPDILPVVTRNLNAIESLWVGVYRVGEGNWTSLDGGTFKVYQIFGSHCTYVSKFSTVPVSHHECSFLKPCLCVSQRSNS
# Keap1 Nrf2 FP: disrupts human Keap1 binding to Nrf2 peptide; hit rate 0.15% among 340,000; Keap1 Kelch-Nrf2 peptide fluorescence polarization, 1536-well; inhibition, % at 9.4 µM; in the data active = inhibition above about 12%; inconclusive = no clear call, values can overlap the other calls; inactive = below about 7.3%;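 note: human Keap1 Kelch domain with fluorescein labeled Nrf2 9mer peptide probe; 0% = neutral control wells and 100% = peptide positive control; higher means more block of Keap1 binding to Nrf2 peptide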
# Starred values were filed as active, the others as inactive; i = inactive; ? = inconclusive; . = not tested or not shown; + = active, no number. In the library only some 0.98% were active in any assay of this set; here they are far more common.
SMILES,RTF Ca sens act,Cardiac RTF inh,eLon inh,C-LANA FP,EBV gp42 block,Keap1 Nrf2 FP
N#C/C(=C/C1=C(N2CCOCC2)C(=C/c2cccc([N+](=O)[O-])c2)/CC1)C(=O)Nc1ccccc1F,1.3,-4.3,-25.3,-1.9,.,-2.2
O=C(Nc1cccc(S(=O)(=O)C(F)(F)F)c1)[C@H]1C[C@H](O)[C@@H](CO)O1,.,.,-1.4,.,.,.
COc1ccc(C(=O)NCc2ccc3c(c2)cc(C)n3C)cc1OC,1.4,-4.1,14.6,0.7,-9.4,-2.0
Cc1cc(/C=C2\SC(=S)N(Cc3ccco3)C2=O)c(C)n1-c1cccnc1,89.0*,-85.6,-152.4,7.2,121.6*,-3.0
COc1cccc(/C=C/C(=O)OCC(=O)N2c3ccccc3CC2C)c1OC (configuration not stated),-15.2,-5.0,-3.6,-0.9,.,1.9
CC1=NN(C(N)=S)C(=O)C1N=Nc1ccccc1C (configuration not stated),7.4,2.4,-1.7,-0.3,-1.3,-4.3
O=[N+]([O-])c1ccc(-c2cn(-c3ccc(Cl)cc3)c(=S)[nH]2)cc1,3.4,-36.5,-4.0,0.2,53.9*,-8.3
COC(=O)CN(C)C(=O)c1ccccc1OC1CCN(S(C)(=O)=O)CC1,-2.2,1.0,-4.1,-1.1,.,1.0
O=C1c2cccc3cccc(c23)C(=O)N1c1ccc(O)cc1,7.6,-4.2,-2.3,-0.6,.,1.9
CCOC(=O)[C@]12CCC=C1N(Cc1cccc3ccccc13)C(=O)[C@H](CC(=O)NCc1ccc(C)o1)C2,.,.,-1.6,.,.,.
CCOc1ccc(C=NNc2ccc(S(=O)(=O)Nc3ccccc3C(=O)O)cc2[N+](=O)[O-])cc1,-16.7,0.4,-18.2,0.5,.,0.8
Cc1ccc(NC2=Nc3ccccc3N3C2=Nc2c(c(C)nn2-c2ccccc2)C3c2ccc(O)c(O)c2)cc1 (configuration not stated),9.0,-16.5,-7.2,0.1,77.9*,-1.5
C/C(=N/NC(=O)CNC(=O)Cc1ccccc1)c1ccco1,38.9*,-3.5,-5.4,0.4,-2.3,5.9
CCCCCCc1cc2cc(C(N)=O)c(=N)oc2cc1O,.,.,.,.,103.3*,.
Cc1nn(-c2ccccc2)c(N2CCCC2)c1/C=C1\N=C(c2ccccc2)OC1=O,3.8,2.4,-2.0,-1.4,116.8*,3.7
CCOC(=O)c1c(-c2ccc(C)cc2)csc1NC(=O)/C(C#N)=C/c1ccc(O)c(OC)c1,49.2*,-32.6,-125.3,6.9,-52.9,6.8
Cc1nn(-c2ccccc2)c(N2CCCC2)c1C=O,0.9,-6.5,2.3,0.1,4.7,-5.3
CC(C)NC(=O)/C(C#N)=C\c1ccc(N(C)C)o1,63.6*,-85.8,-435.6,-39.3,-301.2,-119.3
Cc1ccc(/C=c2\sc3nc(-c4cccnc4)nn3c2=O)cc1,-4.1,-0.1,1.0,-1.6,85.9*,-2.1
C=CCOc1ccc(C2C(C(=O)c3cccs3)=C(O)C(=O)N2c2nnc(C)s2)cc1 (configuration not stated),44.3*,-42.5,13.3,50.5,.,0.1
CC1=C(C(=O)N2CCCCCC2)CC(CC(=O)NCc2cccc3ccccc23)C(=O)N1CCC1=CCCCC1 (configuration not stated),.,.,-11.8,.,.,.
COc1ccc2nc(C)cc(NCc3ccc(F)cc3)c2c1,69.0*,-79.0,-224.9,-24.9,.,-139.6
COC(=O)CN1C(=O)S/C(=C/c2ccc(N3CCCCC3)o2)C1=O,322.4*,-291.4,-441.7,-43.8,-259.0,-132.3
COc1cc(OC)c(OC)cc1/C=C1/Cc2ccccc2C1=O,31.4*,-59.8,-86.0,1.1,.,-26.5
CCOC(=O)CN1C(=O)S/C(=C/c2ccc(N3CCCCC3)o2)C1=O,70.2*,-48.1,-168.7,-14.0,-189.8,-5.8
SMILES,RTF Ca sens act,Cardiac RTF inh,eLon inh,C-LANA FP,EBV gp42 block,Keap1 Nrf2 FP
CN(C)CCNC(=O)c1cccc(-c2cc(NC=O)c3ncc(-c4cccc(C(F)(F)F)c4)n3c2)c1,.,.,-2.3,.,.,.
O=c1cc2oc3cc(O)c(O)cc3c(-c3ccccc3O)c-2cc1O,51.1*,-23.3,92.0*,145.6*,149.9*,49.1*
COc1ccc(-c2nc(CS(=O)CC(=O)NCc3cccnc3)c(C)o2)cc1 (configuration not stated),0.9,-7.2,-10.6,-0.3,135.5*,-8.5
COc1ccc(N2CCN(C(=O)C3CC(=O)N(c4ccc(C)cc4)C3)CC2)cc1 (configuration not stated),.,.,3.5,2.2,-3.9,4.7
N#CC1=C(N)OC2=C(CC/C2=C\c2ccccc2Cl)C1c1ccccc1Cl (configuration not stated),37.7*,-36.6,-162.8,4.7,-68.7,-10.0
CC(=O)Nc1sc(/C(C#N)=C\c2cccc(Cl)c2)nc1-c1ccc(C)cc1,43.0*,-95.9,-57.3,0.7,-1.7,-3.3
CCOc1cccc(=O)c2c(C)n(-c3ccc(C(=O)O)cc3)c(C)c12,-0.7,-3.6,-1.5,6.1,-2.1,-4.1
O=C(OCC(=O)N1CCN(C(=O)c2ccco2)CC1)c1cc(F)c(F)cc1Cl,-4.4,0.8,-3.6,-0.1,.,-6.4
CC(=O)NCCNc1nc2cc(-c3ccccc3CO)sc2c(=O)n1C,.,.,-23.7,.,.,.
N#C/C(=C/c1ccc(N2CCCCC2)o1)C(=O)Nc1ccc(Cl)cc1,41.1*,-109.6,i,0.5,3.0,-11.3
CN(C)c1ccc(/C=C(/C#N)C(=O)Nc2nc3c(s2)CCN(Cc2ccccc2)C3)cc1,51.2*,-60.8,i,4.5,.,-0.8
Cn1c(O)c(C=Nc2ccc(N3CCOCC3)cc2)c(=O)n(C)c1=S,-1.2,-2.5,-20.2,-1.2,111.9*,-2.6
COC(=O)c1cc(NC(=O)c2cccc(Cl)c2)c(=O)oc1/C=C/Nc1cc(C)cc(C)c1,.,.,.,.,155.6*,.
O=C(O)c1cc(Cl)ccc1-c1ccc(/C=C/c2cc(C(F)(F)F)[nH]c(=O)n2)o1,447.5*,i,-283.8,-11.2,-90.2,-284.5
Cn1cc(Cl)c(C(=O)Nc2nc3ccc([N+](=O)[O-])cc3s2)n1,-8.7,-22.0,-2.0,0.7,66.6*,2.3
COc1cc(CCC(=O)N2CCN(c3ncccn3)CC2)cc(OC)c1OC,.,.,-0.3,2.2,85.7*,0.3
CC1=CC(=O)c2c(O)ccc(O)c2C1=O,.,.,.,.,116.3*,.
CSc1ccccc1OCc1cc(C(=O)NCCn2ccnc2C)no1,-3.9,-4.7,-7.0,0.0,.,-1.8
CCc1ccc(C2C(C#N)=C(N)C(C#N)(C#N)C3=CCC(C(C)(C)C)CC32)cc1 (configuration not stated),4.8,-21.4,25.9*,9.9,6.0,4.4
COc1cc2c(-c3ccc4[nH]ccc4c3)c(-c3ccc(C#N)cc3)oc(=O)c2cc1OC,2.4,-5.4,0.1,-0.1,.,-0.1
Cc1ccc(C(=O)OCC(=O)N(CCc2ccccc2)Cc2ccccc2)cc1S(=O)(=O)N1CCOCC1,-3.9,-7.7,-7.3,-3.3,.,-4.7
C#CCOC(=O)/C(=C/C=C/c1ccccc1)NC(=O)c1ccccc1,-2.7,-10.7,10.0,2.5,60.6*,-4.0
OCc1cccc(-c2csc(C(O)c3ccccc3)n2)c1 (configuration not stated),.,.,2.3,.,.,.

# Compound activity deposited in PubChem by several laboratories.
